SMILES strings stand for the structures. Several values for one entry are separate records, joined by “and”; a condition that tells them apart may be missing. Equal entries are not always repeated. Inconclusive results are not listed. A structure can be active in one record and inactive in another. Activity calls are given as the source filed them. Unless noted, calls follow the shape of the dose curve; as a rule, active = well fitted curve in the direction sought with a large enough effect in the repeat runs; inconclusive = weak or mixed curves; inactive = no such curve, though single readings can be large; an effect the other way counts as inactive or inconclusive.

These results are taken from PubChem BioAssay (Tox21).

Assay [1] can be described thus: qHTS RealTime-Glo MT Cell Viability Assay in HEK293 cells - 0 hour (AID 1224880). Also: nearly all actives have a fitted effect of over 45% in size. Also: potency is read from the fitted curve at half-maximal effect. The gist of the method: (§1)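 Luminescence readout at each listed time point; HEK293, 600 cells/well, RealTime-Glo MT reagent added with cells; compounds pinned (23 nL in DMSO) after 5 h at 37 C; continuous culture at 37 C.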
In general terms: qHTS replaces the single test concentration by a dilution series.

The nature of assay [2]: A CellTox Green Cytotoxicity Assay to monitor cytotoxicity in HEK293 cells - 32 hour (AID 1224881). Also: nearly all actives have a fitted effect of over 40% in size. Also: potency is read from the fitted curve at half-maximal effect. The gist of the method:
(§2)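 Read-out: fluorescence of a cell-impermeant cyanine dye staining DNA of dead cells, proportional to cytotoxicity. HEK293, 600 cells/well with reagent, compound (23 nL DMSO) added after 5 h; reads at 0, 8, 16, 24, 32, 40 h.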

A short description of assay [3]: A CellTox Green Cytotoxicity Assay to monitor cytotoxicity in HepG2 cells - 0 hour (AID 1224882). Also: nearly all actives have a fitted effect of over 35% in size. Also: potency is read from the fitted curve at half-maximal effect. The gist of the method:
(§3)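 HepG2, 600 cells/well premixed w/ CellTox Green; 5 h settle, 37 C/5% CO2; pintool cpd add (DMSO); 37 C, 40 h; fluorescence read at 0, 8, 16, 24, 32, 40 h.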

Assay [4] can be described thus: A CellTox Green Cytotoxicity Assay to monitor cytotoxicity in HepG2 cells - 32 hour (AID 1224883). Also: nearly all actives have a fitted effect of over 50% in size. Also: potency is read from the fitted curve at half-maximal effect. The gist of the method: as §3
A short description of assay [5]: A CellTox Green Cytotoxicity Assay to monitor cytotoxicity in HEK293 cells - 8 hour (AID 1224884). Also: nearly all actives have a fitted effect of over 35% in size. Also: potency is read from the fitted curve at half-maximal effect. The gist of the method:
as §2

The nature of assay [6]: qHTS RealTime-Glo MT Cell Viability Assay in HepG2 cells - 16 hour (AID 1224885). Also: nearly all actives have a fitted effect of over 50% in size. The gist of the method:
(§4)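 Cell number in HepG2 cultures estimated from NanoLuc luminescence generated by metabolic reduction of a prosubstrate by living cells. The homogeneous, nonlytic format allowed repeated reads at 0, 8, 16, 24, 32 and 40 h of compound exposure.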

The nature of assay [7]: qHTS RealTime-Glo MT Cell Viability Assay in HEK293 cells - 8 hour (AID 1224887). Also: nearly all actives have a fitted effect of over 50% in size. Also: potency is read from the fitted curve at half-maximal effect. In short, it runs like this:
as §1

Assay [8] is described as follows: A CellTox Green Cytotoxicity Assay to monitor cytotoxicity in HEK293 cells - 16 hour (AID 1224888). Also: nearly all actives have a fitted effect of over 35% in size. Also: potency is read from the fitted curve at half-maximal effect. The gist of the method: as §2
Assay [9] in a line: qHTS RealTime-Glo MT Cell Viability Assay in HepG2 cells - 0 hour (AID 1224889). Also: nearly all actives have a fitted effect of over 50% in size. Also: potency is read from the fitted curve at half-maximal effect. The gist of the method: as §4
Assay [10] is described as follows: A CellTox Green Cytotoxicity Assay to monitor cytotoxicity in HepG2 cells - 8 hour (AID 1224890). Also: nearly all actives have a fitted effect of over 45% in size. Also: potency is read from the fitted curve at half-maximal effect. The gist of the method: as §3
Assay [11] can be described thus: qHTS assay to identify small molecule antagonists of the estrogen receptor alpha (ER-alpha) signaling pathway using the BG1 cell line in the presence of 0.1 nM 17-beta-estradiol - cell viability counter screen (AID 1259241). Also: nearly all actives have a fitted effect of over 40% in size. In short, it runs like this: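 VM7Luc4E2 cells (endogenous ER-alpha, 4×ERE-luciferase), hormone-starved 5 days in charcoal-stripped FBS, were treated with compounds plus 0.1 nM 17beta-estradiol for 22 hr at 37C; viability read in same wells as CellTiter-Fluor live-cell protease fluorescence.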

Assay [12] can be described thus: qHTS assay to identify small molecule antagonists of the androgen receptor (AR) signaling pathway using the MDA cell line in the presence of 0.5 nM R1881 - cell viability counter screen (AID 1259242). Also: nearly all actives have a fitted effect of over 45% in size. Also: potency is read from the fitted curve at half-maximal effect. In short, it runs like this:
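Live-cell protease fluorescence, CellTiter-Fluor, 30 min at 37C. Cells: MDA-kb2, 3,000/well, preincubated 5 hr. Compounds plus 0.5 nM R1881 final, 16 hr, 37C, 0% CO2.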

Assay [13] can be described thus: qHTS assay to identify small molecule HDAC inhibitors (AID 1259364). Also: potency is read from the fitted curve at half-maximal effect.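 Also: wild-type HCT-116 cells with endogenous class I/II HDAC activity; nearly all actives have a fitted effect of over 45% in size.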 In short, it runs like this:
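HCT-116 (wild type), 1,500 cells/well, overnight; compound 2 hr 37C 5% CO2; HDAC-Glo I/II reagent 30 min RT; luminescence readout.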

A short description of assay [14]: qHTS assay to identify small molecule HDAC inhibitors - cell viability counter screen (AID 1259365). The gist of the method:
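Wild-type HCT-116 cells were seeded at 1,500 per well, incubated overnight at 37 C, then exposed to compounds in DMSO for 2hr. Viability was read by CellTiter-Glo luminescence after 30min at room temperature.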

Assay [15] is described as follows: qHTS assay to identify small molecule agonists of the sonic hedgehog signaling (Shh) pathway - cell viability counter screen (AID 1259366). Also: nearly all actives have a fitted effect of over 50% in size. Also: potency is read from the fitted curve at half-maximal effect. In short, it runs like this: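 NIH/3T3-derived 3T3 Gli1-Luc cells (stable Gli1-responsive firefly luciferase reporter) were seeded, rested 4 hr at 37 C/5% CO2, then exposed to compounds in DMSO for 24 hr; viability was read by CellTiter-Fluor fluorescence in the same wells.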

Assay [16] is described as follows: qHTS assay to identify small molecule antagonists of the sonic hedgehog signaling (Shh) pathway - cell viability counter screen (AID 1259367). Also: nearly all actives have a fitted effect of over 55% in size. The gist of the method: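 CellTiter-Fluor signal in conditioned medium-stimulated 3T3 Gli1-Luc cells, 23 hr compound exposure, 37C.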
The target in assay [17] is Androgen receptor (Homo sapiens) (UniProt P10275). In words: qHTS assay to identify small molecule antagonists of the androgen receptor (AR) signaling pathway using the MDA cell line in the presence of 0.5 nM R1881 (AID 1259243). Also: nearly all actives have a fitted effect of over 50% in size. In short, it runs like this: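 MDA-kb2, MMTV-luc (AR/GR elements); 3,000 cells/well; cpd + 0.5 nM R1881 final; 16 hr 37C, 0% CO2; ONE-Glo 30 min RT; luminescence.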
Androgen receptor (Homo sapiens), sequence (P10275 whole entry, looked up): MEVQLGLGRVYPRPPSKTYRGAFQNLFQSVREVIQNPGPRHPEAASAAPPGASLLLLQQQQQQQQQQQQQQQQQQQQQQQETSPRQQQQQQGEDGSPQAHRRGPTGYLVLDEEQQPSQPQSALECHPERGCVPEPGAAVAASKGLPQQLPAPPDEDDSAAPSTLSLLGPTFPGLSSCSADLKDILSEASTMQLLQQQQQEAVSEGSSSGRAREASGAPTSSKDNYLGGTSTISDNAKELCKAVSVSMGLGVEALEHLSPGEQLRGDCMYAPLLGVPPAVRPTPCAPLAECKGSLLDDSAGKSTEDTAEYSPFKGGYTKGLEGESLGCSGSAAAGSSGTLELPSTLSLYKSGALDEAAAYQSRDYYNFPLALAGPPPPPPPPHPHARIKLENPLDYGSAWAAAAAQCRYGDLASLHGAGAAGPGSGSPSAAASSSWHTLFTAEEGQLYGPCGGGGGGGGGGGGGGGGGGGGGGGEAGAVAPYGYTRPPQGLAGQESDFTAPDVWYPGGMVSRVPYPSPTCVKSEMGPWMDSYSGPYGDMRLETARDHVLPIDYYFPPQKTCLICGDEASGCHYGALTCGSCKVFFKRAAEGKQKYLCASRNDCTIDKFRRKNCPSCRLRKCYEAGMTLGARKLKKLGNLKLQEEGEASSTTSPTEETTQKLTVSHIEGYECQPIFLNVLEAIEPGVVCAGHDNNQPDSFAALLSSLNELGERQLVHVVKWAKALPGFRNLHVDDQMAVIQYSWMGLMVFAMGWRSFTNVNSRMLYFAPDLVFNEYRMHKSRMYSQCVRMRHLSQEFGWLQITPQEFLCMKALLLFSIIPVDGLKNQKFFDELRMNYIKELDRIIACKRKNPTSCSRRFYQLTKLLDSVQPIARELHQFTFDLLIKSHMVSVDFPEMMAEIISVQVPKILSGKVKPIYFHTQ

Assay [18] is described as follows: qHTS assay to identify small molecule phospholipidosis (PLD) inducers (AID 1259344; active = well fitted curve in the direction sought with a large enough effect; an effect the other way counts as inactive or inconclusive). The gist of the method: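 Accumulated phospholipid, stained red by LipidTOX during 24 h compound treatment of HepG2 cells at 37 C, is quantified from images as pit number and intensity, normalised per cell using Hoechst-stained nuclei.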
The nature of assay [19]: qHTS RealTime-Glo MT Cell Viability Assay in HEK293 cells - 24 hour (AID 1224886). Also: nearly all actives have a fitted effect of over 50% in size. Also: potency is read from the fitted curve at half-maximal effect. In short, it runs like this: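 Homogeneous bioluminescent viability format in HEK293 cells (600 cells/well). Following 5 h at 37 C/5% CO2, 23 nL compound was pintooled; the signal was measured repeatedly during 40 h incubation.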
Assay [20] deals with Estrogen receptor (Homo sapiens) (UniProt P03372). Briefly: qHTS assay to identify small molecule antagonists of the estrogen receptor alpha (ER-alpha) signaling pathway using the BG1 cell line in the presence of 0.1 nM 17-beta-estradiol (AID 1259244). Also: nearly all actives have a fitted effect of over 50% in size. Also: potency is read from the fitted curve at half-maximal effect. The gist of the method:
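Luminescence after ONE-Glo (30 min, room temperature) measured ERE-luciferase activity in VM7Luc4E2 cells treated 22 h with compound and 0.1 nM final 17beta-estradiol as stimulator.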

Estrogen receptor (Homo sapiens), sequence (P03372 whole entry, looked up): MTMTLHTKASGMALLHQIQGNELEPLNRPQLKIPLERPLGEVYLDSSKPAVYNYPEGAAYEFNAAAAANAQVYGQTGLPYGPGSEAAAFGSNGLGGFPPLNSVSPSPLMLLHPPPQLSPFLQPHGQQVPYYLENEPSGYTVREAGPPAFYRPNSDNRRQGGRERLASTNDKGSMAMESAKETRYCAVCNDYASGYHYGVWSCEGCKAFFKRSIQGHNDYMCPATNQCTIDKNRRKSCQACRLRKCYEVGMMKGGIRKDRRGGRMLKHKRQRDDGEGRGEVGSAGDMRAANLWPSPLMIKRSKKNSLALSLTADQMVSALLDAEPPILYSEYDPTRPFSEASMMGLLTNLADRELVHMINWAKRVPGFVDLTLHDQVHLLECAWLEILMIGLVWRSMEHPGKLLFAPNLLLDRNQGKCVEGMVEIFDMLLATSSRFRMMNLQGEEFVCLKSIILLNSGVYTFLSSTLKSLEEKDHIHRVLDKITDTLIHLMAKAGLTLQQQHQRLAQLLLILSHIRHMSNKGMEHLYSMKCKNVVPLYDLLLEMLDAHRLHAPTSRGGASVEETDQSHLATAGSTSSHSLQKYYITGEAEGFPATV

On to `CCC(C)(c1ccc(O)cc1)c1ccc(O)cc1`, for which the Potency result in [1], in assay [2], in assay [3], in assay [4], in assay [5] and in assay [6] was “inactive” each time. For the same compound, the Potency entry in assay [7], in assay [8], in [9], in assay [10], in [11] and in assay [12] was “inactive” each time. Further, the Potency entry in assay [13], in [15] and in assay [16] was “inactive” in each case. For the same compound, the result in assay [14] was inactive.
In the case of `Nc1ccc(Cl)cc1N`, the Potency entry in assay [1], in assay [6], in assay [9], in [11], in assay [12] and in assay [17] was “inactive” throughout. The Potency result in [15] and in assay [16] was “inactive” throughout. The Potency in assay [2] is 21.9 µM (active); in assay [3], “inactive and 19.5 µM (active)”; in [4] it was “inactive and 23.2 µM (active)”; in assay [5], 24.5 µM (active); in [7] it was 40.4 µM (active); in [8], 24.5 µM (active). Moreover, the Potency entry in assay [10] was “inactive and 21.9 µM (active)”; in assay [13] it was 19.3 µM (active). Moreover, the call in assay [18] and in [14] was inactive.
For the compound `O=C(Nc1ccc(Br)cc1)c1cc(Br)cc(Br)c1O`, the Potency in assay [1] was 24.5 µM (active); in assay [2], 38.9 µM (active) and inactive; in [3], “inactive and 43.6 µM (active)”; in [4] it was 19.4 µM (active) and 27.5 µM (active) and 21.3 µM (active); in [5], “inactive and 38.9 µM (active)”; in [9], 21.8 µM (active). Besides, the Potency entry in assay [10] is “inactive and 43.6 µM (active)”; in [12] it was 13.3 µM (active); in assay [20], 6.83 µM (active) and 10.9 µM (active); in assay [13], 6.83 µM (active) and 6.11 µM (active) and 6.68 µM (active); in assay [15], 30.5 µM (active). In addition, the Potency result in [6], in assay [19], in assay [7] and in assay [11] was “inactive” throughout. In addition, the call in assay [18] and in assay [14] was inactive.
Regarding `Cc1ccc2c(c1N)C(=O)c1ccccc1C2=O`, the Potency result in assay [1], in assay [2], in assay [3], in [4], in assay [5] and in assay [6] was “inactive” each time. Also, the Potency result in assay [8], in assay [9], in assay [10], in assay [12] and in assay [20] was “inactive” in each case. The Potency is 9.67 µM (active) and 7.76 µM (active) in assay [19]; 7.68 µM (active) and 6.92 µM (active) in assay [7]. The compound was called inactive in assay [14].
For the compound `CC(C)N(C(=O)SCC(Cl)=C(Cl)Cl)C(C)C`, the Potency result in assay [1], in assay [2], in assay [3], in [4], in assay [5] and in assay [6] was “inactive” throughout. The Potency entry in assay [19], in assay [7], in assay [8], in assay [9], in assay [10] and in [11] was “inactive” in each case. The Potency entry in assay [12], in assay [13], in assay [15] and in assay [16] was “inactive” throughout. In addition, the outcome in assay [14] was inactive.
As to `Cc1cccc(N)c1N`, the Potency result in assay [1], in assay [2], in [3], in assay [4], in assay [5] and in assay [6] was “inactive” in each case. Moreover, the Potency entry in assay [19], in assay [7], in [8], in assay [9], in [10] and in assay [11] was “inactive” throughout. Moreover, the Potency result in [12], in assay [13], in assay [15] and in assay [16] was “inactive” each time. Also, the call in assay [14] was inactive.
In the case of `CCCCCCCCC(=O)NCc1ccc(O)c(OC)c1`, the Potency entry in [1], in assay [2], in assay [3], in assay [4], in assay [5] and in assay [6] was “inactive” each time. The Potency result in assay [19], in assay [8], in [9], in [10], in assay [11] and in [12] was “inactive” throughout. Also, the Potency entry in [20], in assay [13], in [15] and in [16] was “inactive” each time. In addition, the outcome in assay [18] and in [14] was inactive.
Turning to `C=CCc1ccc2c(c1)OCO2`, the Potency result in assay [1], in assay [2], in assay [3], in assay [4], in assay [5] and in assay [6] was “inactive” in each case. Also, the Potency entry in assay [19], in assay [7], in assay [8], in assay [9], in assay [10] and in assay [11] was “inactive” throughout. Besides, the Potency result in assay [12], in [13], in assay [15] and in assay [16] was “inactive” in each case. Besides, the call in assay [14] was inactive.
